{"source": "PubChem BioAssay (NCI)", "note": "“And” between values parts separate entries of the source, which are not always exact repeats. Equal values may be shown once. About 83,000 compounds went through this panel and 20% of them were active in at least one assay; those are over-represented in the sample as a whole.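 Assay: single dose, 48 h. Readout: percent growth (0 = no net growth; negative = cell death). Active: <10.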 The source made the active and inactive calls."}
{"test_system": "MDA-MB-468 breast", "assay": "NCI-60 one-dose screen, 48 h (100 = growth as untreated, 0 = no growth, -100 = all killed)", "conditions": "10 µM unless noted"}
{"smiles": "COC(=O)c1cc2c(=O)[nH]cc3c2c(n1)CCC3", "growth": "97.7% (inactive)"}
{"smiles": "O=C(O)CNS(=O)(=O)c1ccc(Oc2ccc(S(=O)(=O)NCC(=O)O)cc2)cc1", "growth": "107% (inactive)"}
{"smiles": "C/C(=C(/c1ccc(Cl)cc1)c1ccc(OCCCN(C)C)cc1)c1ccc(Cl)cc1", "growth": "89.4% (inactive)"}
{"smiles": "Cc1nc2c3c(ncn2n1)Oc1c(c(=O)[nH]c2ccccc12)C3c1ccc(Cl)cc1", "note": "(centres undefined)", "growth": "109% (inactive)"}
{"smiles": "C#Cc1nc(C(C)=O)cs1", "growth": "90.5% (inactive)"}
{"smiles": "CCc1cccc2c3c(sc12)C(c1ccc(Cl)cc1)C(C#N)=C(N)O3", "note": "(centres undefined)", "growth": "-7.98% (active)"}
{"smiles": "COc1ccc(-c2nnc(SCC(=O)c3ccc(Cl)cc3)o2)cc1", "growth": "109% (inactive)"}
{"smiles": "Cc1c(C(N)=O)sc2c1c(=O)n(Cc1ccccc1)c1nnc(S(=O)(=O)CC(=O)Nc3ccc(Cl)cc3)n21", "growth": "33.2% (inactive)"}
{"smiles": "CCOC(=O)c1cc(C(=O)c2ccc(Br)cc2)n2cc(C)cc(C)c12", "growth": "108% (inactive)"}
{"smiles": "COC1=C(c2ccccc2)C(=O)C(OC)=C(c2ccccc2)C1=O", "growth": "43% (inactive)"}
{"smiles": "Cc1cc2c(cc1C)NC1=C(N2)OC(c2c3ccccc3cc3ccccc23)C1=O", "note": "(centres undefined)", "growth": "-18.6% (active)"}
{"smiles": "CCn1c(SCC(=O)Nc2cc(C(F)(F)F)ccc2Cl)nc2ccccc2c1=O", "growth": "50.3% (inactive)"}
{"smiles": "COc1cccc(-c2nc3sccn3c2/C=C/C(=O)c2ccc(C(F)(F)F)cc2)c1", "growth": "75.6% (inactive)"}
{"smiles": "CCOC(=O)Nc1ccc(-c2nc(-c3cccc(OC)c3)c(-c3ccnc(Br)c3)[nH]2)cc1", "growth": "25.9% (inactive)"}
{"smiles": "CN(C)CCOc1ccc(/C(=C(/CCCl)c2ccccc2)c2ccccc2)cc1", "growth": "-57.1% (active)"}
{"smiles": "NC1(C(=O)O)CSSC1", "growth": "29.6% (inactive)"}
{"smiles": "O=[N+]([O-])c1ccc(O)c2ncccc12", "growth": "30.6% (inactive) and 1.77% (active)"}
{"smiles": "CC[C@H](C)[C@@H](C(=O)OC)n1cc(CNC(=O)[C@@H](Cc2ccccc2)NC(=O)OCc2ccccc2)nn1", "growth": "99% (inactive)"}
{"smiles": "C=C1C(=O)O[C@H]2[C@H]1CC/C(COC(=O)/C=C\\C(=O)NCc1ccc(Cn3c(=O)sn(CCI)c3=O)cc1)=C\\CC[C@@]1(C)O[C@@H]21", "growth": "-36.2% (active)"}
{"smiles": "Fc1cccc(-c2ccc3c(c2)C2(CCNCC2)CN3)c1", "growth": "116% (inactive)"}
{"smiles": "CC[C@@]1(C(N)=O)CC2C=CC1C2", "note": "(some centres undefined)", "growth": "103% (inactive)"}
{"smiles": "C#CCSc1nnnn1-c1ccccc1", "growth": "22.3% (inactive)"}
{"smiles": "O=C(c1ccc(O)c(Br)c1)c1ccc(O)c(Br)c1", "growth": "106% (inactive)"}
{"smiles": "CN(C)CCOC(=O)C(C)(C)C", "growth": "98.9% (inactive)"}
